About 7,900 targets were measured; listed, in parts, are those with a hit and a random draw of the rest. About 0.6% of all pairs of compound and target were hits. Values without a mark were called inactive.
Assays:
Experiment in all cases: log2 fold change, soluble protein after heating vs DMSO (PISA); higher = thermal stabilisation; K562 cells, 10 uM, 30 min; active = over 0.2 and 3.5 SD of the protein, either way, in both replicates (recomputed)
[1] = compound: COC1=CC=C(C=C1)CN2C=CC3=C2C=C(C=C3)C(=O)NO
Procedure, shortened: (§1)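 Aliquots of K562 cells (2×10^6 cells/mL) treated with 10 μM compound for 30 min were heated for 3 min over 48°C-58°C. After pooling and extraction in PBS with 0.5% NP-40 at 4°C, soluble protein from a 21,000xg, 90 min spin was quantified by TMTpro 16plex LC-MS/MS with channel sums equalised. Thermal stability is expressed against control samples, from duplicates, as a log2 fold change.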

filanesib = compound: CON(C)C(=O)N1N=C(c2cc(F)ccc2F)S[C@@]1(CCCN)c1ccccc1 [filanesib]
Procedure, shortened: as §1

zotarolimus = compound: CO[C@H]1C[C@@H]2CC[C@@H](C)[C@@](O)(O2)C(=O)C(=O)N2CCCC[C@H]2C(=O)O[C@H]([C@H](C)C[C@@H]2CC[C@H](n3cnnn3)[C@H](OC)C2)CC(=O)[C@H](C)/C=C(\C)[C@@H](O)[C@@H](OC)C(=O)[C@H](C)C[C@H](C)/C=C/C=C/C=C/1C [zotarolimus]
Procedure, shortened: as §1

idasanutlin = compound: COc1cc(C(=O)O)ccc1NC(=O)[C@@H]1N[C@@H](CC(C)(C)C)[C@](C#N)(c2ccc(Cl)cc2F)[C@H]1c1cccc(Cl)c1F [idasanutlin]
Procedure, shortened: as §1

alisertib = compound: COc1cc(Nc2ncc3c(n2)-c2ccc(Cl)cc2C(c2c(F)cccc2OC)=NC3)ccc1C(=O)O [alisertib]
Procedure, shortened: as §1

[2] = compound: COc1cc2nc(-c3cc(F)ccc3O)nc(N[C@@H]3CNC[C@H]3C(C)(C)O)c2cc1OC
Procedure, shortened: as §1

gefitinib = compound: COc1cc2ncnc(Nc3ccc(F)c(Cl)c3)c2cc1OCCCN1CCOCC1 [gefitinib]
Procedure, shortened: as §1

[3] = compound: COc1cccc2cc(-c3nc([C@H]4CC[C@H](C(=O)O)CC4)n4ncnc(N)c34)[nH]c12
Procedure, shortened: as §1

lapatinib = compound: CS(=O)(=O)CCNCc1ccc(-c2ccc3ncnc(Nc4ccc(OCc5cccc(F)c5)c(Cl)c4)c3c2)o1 [lapatinib]
Procedure, shortened: as §1

pictilisib = compound: CS(=O)(=O)N1CCN(Cc2cc3nc(-c4cccc5[nH]ncc45)nc(N4CCOCC4)c3s2)CC1 [pictilisib]
Procedure, shortened: as §1

[4] = compound: CS(=O)(=O)c1ccc(-c2cnc(N)c(C(=O)Nc3ccccc3)n2)cc1
Procedure, shortened: as §1

crizotinib = compound: C[C@@H](Oc1cc(-c2cnn(C3CCNCC3)c2)cnc1N)c1c(Cl)ccc(F)c1Cl [crizotinib]
Procedure, shortened: as §1

[5] = compound: C[C@@H]1COCCN1C2=NC(=NC(=C2)C3(CC3)S(=O)(=O)C)C4=C5C=CNC5=CC=C4
Procedure, shortened: as §1

[6] = compound: C[C@H](C1=CC=C(C=C1)C(=O)NC2=C3C=CNC3=NC=C2)N
Procedure, shortened: as §1

duvelisib = compound: C[C@H](Nc1ncnc2nc[nH]c12)c1cc2cccc(Cl)c2c(=O)n1-c1ccccc1 [duvelisib]
Procedure, shortened: as §1

gandotinib = compound: Cc1cc(Nc2cc(CN3CCOCC3)c3nc(C)c(Cc4ccc(Cl)cc4F)n3n2)n[nH]1 [gandotinib]
Procedure, shortened: as §1

tozasertib = compound: Cc1cc(Nc2cc(N3CCN(C)CC3)nc(Sc3ccc(NC(=O)C4CC4)cc3)n2)n[nH]1 [tozasertib]
Procedure, shortened: as §1

[7] = compound: Cc1cc(SCc2sc(-c3ccc(C(F)(F)F)cc3)nc2C)ccc1OCC(=O)O
Procedure, shortened: as §1

doramapimod = compound: Cc1ccc(-n2nc(C(C)(C)C)cc2NC(=O)Nc2ccc(OCCN3CCOCC3)c3ccccc23)cc1 [doramapimod]
Procedure, shortened: as §1

ispinesib = compound: Cc1ccc(C(=O)N(CCCN)[C@@H](c2nc3cc(Cl)ccc3c(=O)n2Cc2ccccc2)C(C)C)cc1 [ispinesib]
Procedure, shortened: as §1

UniProt Q13428, sequence (Q13428 whole entry, looked up): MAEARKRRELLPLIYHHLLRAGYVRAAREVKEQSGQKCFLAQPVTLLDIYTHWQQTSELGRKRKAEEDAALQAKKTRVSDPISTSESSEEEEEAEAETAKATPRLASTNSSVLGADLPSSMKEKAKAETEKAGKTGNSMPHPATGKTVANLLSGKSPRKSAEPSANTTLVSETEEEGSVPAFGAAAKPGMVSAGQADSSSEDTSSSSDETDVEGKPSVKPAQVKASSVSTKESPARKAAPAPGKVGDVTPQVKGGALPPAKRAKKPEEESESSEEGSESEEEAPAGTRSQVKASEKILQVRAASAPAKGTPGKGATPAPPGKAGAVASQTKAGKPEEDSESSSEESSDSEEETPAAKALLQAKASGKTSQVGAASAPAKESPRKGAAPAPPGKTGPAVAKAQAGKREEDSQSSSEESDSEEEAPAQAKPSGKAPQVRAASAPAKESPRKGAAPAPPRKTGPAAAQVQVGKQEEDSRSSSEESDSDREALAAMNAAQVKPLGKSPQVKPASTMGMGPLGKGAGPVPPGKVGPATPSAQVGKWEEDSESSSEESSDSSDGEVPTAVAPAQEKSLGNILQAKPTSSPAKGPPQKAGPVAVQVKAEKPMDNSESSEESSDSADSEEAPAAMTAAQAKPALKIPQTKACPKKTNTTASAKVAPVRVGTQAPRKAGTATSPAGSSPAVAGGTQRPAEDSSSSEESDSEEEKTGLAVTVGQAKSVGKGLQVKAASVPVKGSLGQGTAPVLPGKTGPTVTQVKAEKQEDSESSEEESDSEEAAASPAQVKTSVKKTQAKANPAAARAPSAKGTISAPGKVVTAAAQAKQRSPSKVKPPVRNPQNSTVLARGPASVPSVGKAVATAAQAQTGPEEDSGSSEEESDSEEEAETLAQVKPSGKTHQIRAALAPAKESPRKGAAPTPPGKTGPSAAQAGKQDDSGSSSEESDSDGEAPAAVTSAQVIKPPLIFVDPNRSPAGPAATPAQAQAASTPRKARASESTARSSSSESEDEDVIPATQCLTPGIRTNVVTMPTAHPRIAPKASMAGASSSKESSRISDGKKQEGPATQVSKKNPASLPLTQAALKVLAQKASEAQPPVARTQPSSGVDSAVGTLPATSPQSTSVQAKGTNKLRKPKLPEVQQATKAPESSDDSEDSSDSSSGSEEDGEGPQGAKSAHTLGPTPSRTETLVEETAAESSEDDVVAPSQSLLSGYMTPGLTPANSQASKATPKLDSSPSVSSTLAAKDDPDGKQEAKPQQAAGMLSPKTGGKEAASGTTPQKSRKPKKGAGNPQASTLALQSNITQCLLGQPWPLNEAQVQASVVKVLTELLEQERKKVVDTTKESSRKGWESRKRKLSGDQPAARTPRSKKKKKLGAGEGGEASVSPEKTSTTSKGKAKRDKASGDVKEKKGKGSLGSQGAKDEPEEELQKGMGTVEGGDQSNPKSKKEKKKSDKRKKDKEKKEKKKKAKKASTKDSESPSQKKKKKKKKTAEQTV
UniProt P31641, sequence (P31641 whole entry, looked up): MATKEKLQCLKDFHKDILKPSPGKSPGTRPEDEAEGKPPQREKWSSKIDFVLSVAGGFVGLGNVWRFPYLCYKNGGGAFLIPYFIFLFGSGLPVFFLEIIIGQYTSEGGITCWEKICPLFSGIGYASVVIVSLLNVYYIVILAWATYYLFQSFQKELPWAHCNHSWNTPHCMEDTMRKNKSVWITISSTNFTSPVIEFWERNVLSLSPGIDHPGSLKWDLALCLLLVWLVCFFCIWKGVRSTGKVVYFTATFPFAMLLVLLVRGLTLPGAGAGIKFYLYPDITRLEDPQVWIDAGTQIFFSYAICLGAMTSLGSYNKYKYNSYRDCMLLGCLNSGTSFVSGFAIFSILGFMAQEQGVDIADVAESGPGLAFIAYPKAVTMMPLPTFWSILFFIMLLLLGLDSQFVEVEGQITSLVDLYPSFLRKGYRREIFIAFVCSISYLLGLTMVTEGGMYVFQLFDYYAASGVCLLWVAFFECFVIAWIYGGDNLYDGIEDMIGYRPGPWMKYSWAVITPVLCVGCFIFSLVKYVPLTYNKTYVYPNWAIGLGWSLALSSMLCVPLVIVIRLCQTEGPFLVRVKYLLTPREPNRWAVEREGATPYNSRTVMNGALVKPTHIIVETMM
UniProt P08579, sequence (P08579 whole entry, looked up): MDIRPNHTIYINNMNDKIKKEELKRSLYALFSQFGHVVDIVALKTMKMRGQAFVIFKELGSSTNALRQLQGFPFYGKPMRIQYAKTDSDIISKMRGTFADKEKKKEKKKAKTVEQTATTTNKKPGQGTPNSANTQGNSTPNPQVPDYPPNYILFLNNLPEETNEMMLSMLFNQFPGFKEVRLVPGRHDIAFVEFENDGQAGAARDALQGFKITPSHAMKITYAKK
UniProt P04920, sequence (P04920 whole entry, looked up): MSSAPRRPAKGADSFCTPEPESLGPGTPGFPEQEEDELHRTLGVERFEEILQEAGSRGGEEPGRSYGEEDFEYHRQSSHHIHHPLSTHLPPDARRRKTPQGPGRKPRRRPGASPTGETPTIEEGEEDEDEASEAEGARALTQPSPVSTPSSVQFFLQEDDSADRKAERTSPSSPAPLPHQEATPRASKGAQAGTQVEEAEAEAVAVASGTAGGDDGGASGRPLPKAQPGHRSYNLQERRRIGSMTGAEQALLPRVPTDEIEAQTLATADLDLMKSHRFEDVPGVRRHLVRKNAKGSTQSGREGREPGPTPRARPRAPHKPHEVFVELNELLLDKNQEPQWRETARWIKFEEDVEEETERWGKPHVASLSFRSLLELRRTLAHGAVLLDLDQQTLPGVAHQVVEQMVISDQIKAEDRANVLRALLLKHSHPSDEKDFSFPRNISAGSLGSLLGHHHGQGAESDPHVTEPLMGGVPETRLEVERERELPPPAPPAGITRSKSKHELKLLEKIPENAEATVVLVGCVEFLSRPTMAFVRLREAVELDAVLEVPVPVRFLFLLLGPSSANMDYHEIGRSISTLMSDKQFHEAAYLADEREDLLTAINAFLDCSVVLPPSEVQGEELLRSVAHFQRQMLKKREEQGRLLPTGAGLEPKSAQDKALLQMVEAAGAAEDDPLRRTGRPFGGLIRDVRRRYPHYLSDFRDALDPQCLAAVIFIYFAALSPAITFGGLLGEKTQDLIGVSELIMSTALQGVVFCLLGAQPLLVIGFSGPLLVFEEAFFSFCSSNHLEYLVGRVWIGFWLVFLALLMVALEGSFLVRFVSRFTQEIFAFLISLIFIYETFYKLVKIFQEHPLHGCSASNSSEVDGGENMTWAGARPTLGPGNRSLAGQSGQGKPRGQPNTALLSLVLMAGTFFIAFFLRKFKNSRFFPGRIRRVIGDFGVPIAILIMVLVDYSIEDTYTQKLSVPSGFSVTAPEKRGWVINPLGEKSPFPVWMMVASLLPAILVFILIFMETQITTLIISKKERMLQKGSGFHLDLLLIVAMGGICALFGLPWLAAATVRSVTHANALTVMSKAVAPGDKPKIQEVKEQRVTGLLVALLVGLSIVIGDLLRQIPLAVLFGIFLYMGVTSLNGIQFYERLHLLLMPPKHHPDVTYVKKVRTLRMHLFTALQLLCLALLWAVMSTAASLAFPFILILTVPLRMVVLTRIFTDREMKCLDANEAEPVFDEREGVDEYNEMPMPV
UniProt O95926, sequence (O95926 whole entry, looked up): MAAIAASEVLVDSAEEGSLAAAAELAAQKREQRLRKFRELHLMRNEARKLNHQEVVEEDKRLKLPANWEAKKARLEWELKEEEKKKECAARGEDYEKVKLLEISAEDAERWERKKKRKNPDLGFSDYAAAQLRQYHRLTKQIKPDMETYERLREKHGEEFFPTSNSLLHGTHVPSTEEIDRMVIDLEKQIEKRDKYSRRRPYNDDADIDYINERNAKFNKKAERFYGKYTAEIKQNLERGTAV
UniProt Q16842, sequence (Q16842 whole entry, looked up): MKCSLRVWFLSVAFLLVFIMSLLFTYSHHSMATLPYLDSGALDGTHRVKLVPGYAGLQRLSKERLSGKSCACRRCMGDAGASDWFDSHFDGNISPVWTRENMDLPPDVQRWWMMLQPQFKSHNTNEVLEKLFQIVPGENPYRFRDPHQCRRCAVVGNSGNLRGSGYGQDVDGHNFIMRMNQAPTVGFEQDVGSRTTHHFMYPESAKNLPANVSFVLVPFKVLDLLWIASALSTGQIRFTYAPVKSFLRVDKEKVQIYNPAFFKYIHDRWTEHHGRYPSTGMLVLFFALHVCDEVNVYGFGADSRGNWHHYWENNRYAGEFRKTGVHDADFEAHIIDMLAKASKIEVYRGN
UniProt O14975, sequence (O14975 whole entry, looked up): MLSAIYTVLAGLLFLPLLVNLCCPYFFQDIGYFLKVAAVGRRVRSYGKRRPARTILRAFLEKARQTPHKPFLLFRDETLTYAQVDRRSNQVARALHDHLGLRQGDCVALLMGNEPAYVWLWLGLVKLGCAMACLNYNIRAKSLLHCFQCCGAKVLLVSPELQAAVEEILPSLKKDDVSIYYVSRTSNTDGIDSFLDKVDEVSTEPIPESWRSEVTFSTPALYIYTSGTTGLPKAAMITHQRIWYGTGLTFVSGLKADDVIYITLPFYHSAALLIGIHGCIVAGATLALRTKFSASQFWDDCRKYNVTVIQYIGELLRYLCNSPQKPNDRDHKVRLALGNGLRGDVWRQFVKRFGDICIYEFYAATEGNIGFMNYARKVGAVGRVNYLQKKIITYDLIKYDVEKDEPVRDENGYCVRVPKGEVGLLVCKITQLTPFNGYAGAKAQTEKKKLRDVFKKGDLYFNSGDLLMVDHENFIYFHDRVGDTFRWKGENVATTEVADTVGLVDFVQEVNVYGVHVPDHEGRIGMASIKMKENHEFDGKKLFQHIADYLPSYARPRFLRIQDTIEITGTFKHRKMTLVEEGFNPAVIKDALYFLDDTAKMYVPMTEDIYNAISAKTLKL
UniProt Q00059, sequence (Q00059 whole entry, looked up): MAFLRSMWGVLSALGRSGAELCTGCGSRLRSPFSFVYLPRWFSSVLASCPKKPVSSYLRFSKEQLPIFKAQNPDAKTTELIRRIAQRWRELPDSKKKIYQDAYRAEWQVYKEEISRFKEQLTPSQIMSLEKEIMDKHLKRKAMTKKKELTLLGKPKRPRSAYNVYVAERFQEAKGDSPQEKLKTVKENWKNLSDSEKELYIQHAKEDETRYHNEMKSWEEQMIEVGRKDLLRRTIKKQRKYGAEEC

Row | Target | log2 fold change [1] | log2 fold change (filanesib) | log2 fold change (zotarolimus) | log2 fold change (idasanutlin) | log2 fold change (alisertib) | log2 fold change [2] | log2 fold change (gefitinib) | log2 fold change [3] | log2 fold change (lapatinib) | log2 fold change (pictilisib) | log2 fold change [4] | log2 fold change (crizotinib) | log2 fold change [5] | log2 fold change [6] | log2 fold change (duvelisib) | log2 fold change (gandotinib) | log2 fold change (tozasertib) | log2 fold change [7] | log2 fold change (doramapimod) | log2 fold change (ispinesib)
1 | TCOF1 isoform 4 (UniProt Q13428) | 0.002 | 0.028 | -0.011 | 0.092 | -0.061 | -0.051 | -0.01 | -0.002 | 0.017 | 0.028 | -0.008 | -0.053 | 0.021 | -0.016 | -0.029 | 0.042 | 0.002 | -0.047 | 0.013 | -0.01
2 | TECR (UniProt Q9NZ01) | -0.031 | -0.169 | -0.041 | -0.111 | -0.028 | -0.102 | -0.027 | 0.034 | -0.012 | -0.102 | -0.002 | -0.247 | 0.054 | 0.045 | 0.05 | -0.344 (active) | -0.031 | 0.044 | -0.095 | -0.501 (active)
3 | SNRPB2 (UniProt P08579) | -0.018 | 0.057 | -0.035 | 0.021 | -0.121 | 0.047 | -0.021 | -0.006 | -0.002 | 0.006 | -0.014 | 0.02 | -0.024 | 0.008 | -0.017 | 0.026 | -0.008 | -0.048 | -0.01 | 0.027
4 | SYF2 (UniProt O95926) | -0.236 | 0.069 | -0.174 | 0.058 | -0.07 | 0.191 | -0.109 | 0.02 | -0.025 | -0.092 | -0.147 | 0.206 | -0.031 | 0.157 | -0.039 | 0.11 | -0.113 | -0.078 | 0.022 | -0.079
5 | STARD3 (UniProt Q14849) | 0 | -0.147 | -0.004 | 0.109 | 0.018 | 0.038 | 0.075 | 0.035 | 0.043 | -0.047 | 0.017 | -0.36 (active) | 0.194 | -0.043 | 0.065 | 0.098 | -0.06 | -0.015 | 0.043 | -0.559 (active)
6 | ST3GAL2 (UniProt Q16842) | 0.087 | 0.124 | 0.092 | 0.075 | -0.134 | 0.1 | 0.187 | -0.043 | 0.17 | 0.102 | 0.096 | -0.288 | -0.017 | 0.006 | 0.035 | 0.127 | 0.024 | 0.033 | 0 | -0.096
7 | SLC27A2 (UniProt O14975) | 0.089 | -0.033 | 0.032 | 0.257 | -0.034 | 0.046 | 0.156 | -0.052 | 0.112 | 0.034 | 0.273 (active) | 0.046 | -0.005 | -0.031 | 0.094 | 0.094 | 0.166 | 0.108 | 0.027 | -0.056
8 | TGFBRAP1 (UniProt Q8WUH2) | 0.092 | -0.006 | -0.031 | -0.137 | 0.046 | 0.092 | 0.047 | -0.103 | -0.098 | -0.136 | -0.081 | -0.367 | 0.051 | 0.067 | -0.088 | -0.142 | 0.051 | 0.087 | 0 | -0.221
9 | SLC6A6 (UniProt P31641) | -0.1 | -0.013 | -0.017 | -0.066 | -0.031 | -0.066 | -0.044 | 0.041 | -0.012 | 0.072 | 0.021 | 0.04 | -0.026 | -0.021 | 0.06 | -0.049 | -0.091 | -0.042 | -0.063 | -0.028
10 | THYN1 (UniProt Q9P016) | -0.01 | -0.009 | 0.015 | -0.011 | -0.065 | 0.035 | 0.028 | -0.007 | -0.039 | -0.032 | -0.015 | 0.061 | 0.001 | 0.011 | 0.071 | 0.021 | -0.024 | 0.087 | -0.036 | -0.002
11 | STARD9 (UniProt Q9P2P6) | -0.037 | -0.028 | 0.098 | -0.035 | 0.096 | 0.058 | -0.132 | -0.185 | 0.154 | 0.008 | 0.144 | 0.141 | 0.012 | 0.049 | -0.06 | 0.04 | 0.013 | 0.028 | 0.074 | -0.146
12 | TM9SF4 (UniProt Q92544) | 0.048 | -0.04 | 0.036 | 0.004 | -0.031 | -0.023 | 0.086 | 0.004 | 0.274 | -0.161 | -0.029 | -0.141 | 0.036 | 0.04 | -0.015 | -0.189 | 0.006 | 0.044 | 0.034 | -0.143
13 | SPART (UniProt Q8N0X7) | -0.073 | 0.011 | 0.02 | 0.03 | -0.009 | 0.067 | 0.054 | -0.028 | -0.015 | 0.05 | 0.006 | -0.107 | 0.056 | 0.101 | 0.053 | -0.088 | 0.044 | 0.055 | 0.014 | -0.001
14 | TIMM44 (UniProt O43615) | 0 | -0.229 | 0.027 | -0.042 | -0.021 | -0.296 (active) | -0.135 | 0.017 | -0.073 | -0.041 | -0.028 | -0.207 | 0.056 | -0.015 | 0.085 | -0.258 | -0.038 | 0.091 | -0.035 | -0.128
15 | SLC4A2 (UniProt P04920) | -0.088 | -0.041 | 0 | -0.002 | -0.016 | 0.051 | -0.081 | -0.003 | -0.023 | 0.128 | 0.114 | -0.053 | 0.013 | 0.126 | -0.015 | -0.075 | -0.069 | -0.058 | 0.07 | -0.099
16 | TFAM (UniProt Q00059) | -0.035 | 0.048 | 0.01 | 0.046 | -0.1 | 0.015 | -0.026 | -0.058 | -0.012 | -0.04 | -0.071 | 0.058 | -0.153 | 0.117 | -0.04 | 0.176 | 0.036 | -0.034 | 0.022 | -0.117
